The entries come from a sample that favours hits as a whole.
Pf Dd2 growth: Plasmodium falciparum Dd2 growth inhibition | 120,000 compounds, 4.3% hits | P. falciparum Dd2 growth, SYBR Green, 72 h | Potency, µM (doses to about 28.9 µM), most hits filed as inhibitors; active = well fitted inhibition curve with a large enough effect; note: nearly all actives have a fitted effect of over 65% in size
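Infected erythrocytes (Dd2, 0.3% parasitemia, 2.5% hematocrit final) are added to compound in RPMI-1640/Albumax II medium, grown 72 h at 37C in low oxygen, then lysed with saponin/Triton-X containing SYBR Green and read by fluorescence.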
Large screens that a line does not name were inactive.

COc1ccc(C(=O)N2CC[C@H](c3nnc(-c4ccccc4)o3)C2)cc1	none
Cn1cc([C@@H](NC(=O)CN2CCOc3ccccc3C2)C2CC(O)C2)cn1 (some centres undefined)	none
CCOc1ccc(C(=O)N2CCC3(CC2)C(=O)N(C)c2ccccc23)cc1OCC	Pf Dd2 growth 13µM
Cc1ccc(-c2c(C(=O)NCc3ccc(F)cc3)oc(=O)c3ccccc23)cc1	none
Cc1ccc(C(=O)NCC2Cn3cccc3C(=O)N2CC(C)C)cn1 (centres undefined)	none
CCCCNC(=O)CSC1=Nc2ccccc2C2=NC(CCC(=O)NCc3ccccc3OC)C(=O)N12 (centres undefined)	none
CC(=O)Nc1ccc(C2(C(=O)N3CCCCCC3)CCC2)cc1	none
CC(C)c1ccc(NC(=O)C(Cc2ccccc2)n2cccc2)cc1 (centres undefined)	none
CC(C)(C)c1ccnc(N[C@H]2CO[C@H]3[C@@H]2OC[C@@H]3NC(=O)NCc2ccccc2)n1	Pf Dd2 growth 5µM
CC(=O)NC1(C)CCN(Cc2cccc(-c3ccc(N4CCOCC4)cc3)c2)C1 (centres undefined)	none
CCOc1ccc(C2Cn3nnc(-c4nc(-c5ccccc5)no4)c3CO2)cc1 (centres undefined)	none
COc1ccc(C(=O)N2CCC(Oc3ccc(C(=O)N(C)C)cn3)CC2)cc1	none
O=C(NCc1ccco1)c1ccc(Cn2c(SCc3ccc(F)cc3)nc3cccnc32)cc1	none
C[S+](=O)([O-])N1CC2(CCCCN2Cc2ccc(Cl)cc2)Cc2ccccc21 (centres undefined)	none
CCOC(=O)C1CCCN(C(=O)c2cc3c(=O)[nH]c4ccc(C)cc4c3s2)C1 (centres undefined)	none
CCC1CCCCN1S(=O)(=O)c1ccc(C(=O)Nc2sc3c(c2C(=O)NC)CCC3)cc1 (centres undefined)	Pf Dd2 growth 12.6µM
O=[S+]1([O-])NCC2(CCN(CC3CCOCC3)CC2)Oc2ncccc21	none
CN(Cc1cccc(O)c1)C(=O)c1cc(COc2ccccc2F)[nH]n1	none
CCOCC(=O)N1CCC(N2C(=O)CCC2C(=O)NCc2ccccc2)CC1 (centres undefined)	none
O=Cc1cccc(-c2ccc(O)cc2)c1	none
CC[C@H]1CN(C(=O)C(C)(C)C)CC[C@H]1CC(=O)Nc1ccccc1	none
CC1=NOC(C(=O)N2CCOc3c(O)cc(-c4nc(C)cnc4C)cc3C2)C1 (centres undefined)	none
O=C(Nc1cc(Cl)cc(Cl)c1)N1CCCC1c1nncn1C1CCCC1 (centres undefined)	Pf Dd2 growth 11µM
O=C1Nc2ccccc2CNC12CCN(Cc1c[nH]c3ccccc13)CC2	none
Cc1nccn1CCC(NC(=O)c1cn(CCN)nn1)c1ccccc1 (centres undefined)	none
O=C1NCCN1C1CCN(Cc2ccc(C(F)(F)F)cc2)CC1	none
Cc1[nH]c2ccc(F)cc2c1Cc1nc(C2CCOC2)no1 (centres undefined)	none
CN(C)c1ccc(C(CNC(=O)COc2ccccc2)N2CCOCC2)cc1 (centres undefined)	none
Cc1cn2nnc(C(=O)N3CCC(C(=O)Nc4cccc(F)c4)CC3)c2c(=O)[nH]1	none
COC(=O)c1c(NC(=O)c2ccc(S(=O)(=O)N3CCCCC3)cc2)sc2c1CCN(C)C2	Pf Dd2 growth 10µM
COc1ccc(-c2cc(C(F)(F)F)nc(SCC(=O)N3CCCCC3C)n2)cc1OC (centres undefined)	none
COc1cccc(Nc2ccc3c(n2)C(C)(C(=O)NCCc2cnc[nH]2)CN(C)C3)c1 (centres undefined)	none
COc1cccc(C(=O)N2CCC(N3CC4CC(C3)[C@H]3CCCC(=O)N3C4)CC2)c1 (some centres undefined)	none
COc1ccccc1NC(=O)CSc1nc(-c2cccc(Cl)c2)nc2c1Cc1c(CO)cnc(C)c1O2	none
COc1ccc(C(=O)N2CC3CC(C2)[C@H]2CCCC(=O)N2C3)c(C)c1 (some centres undefined)	none
COC[C@@H]1CN(Cc2cc(C)nn2C)C[C@H]1C(=O)NC1CC1	none
CCN1CCN(C(=O)C2CCc3nc(N4CCN(C(=O)C5CCC5)CC4)sc3C2)CC1 (centres undefined)	none
COc1ccc(C(=O)NC2CC2)c(OC2CCN(Cc3cccc(SC)c3)CC2)c1	none
COC(=O)CC1CCN(C(=O)C[C@H]2NC(=O)c3ccccc3NC2=O)CC1	none
O=C(NCCc1ccccc1)c1noc(-c2ccc(F)cc2)n1	none
CCC(=O)N1Cc2ccccc2CC2(CCN(CCc3ccc(C)cc3)CC2)C1	Pf Dd2 growth 8.91µM
COc1ccc(OC2CN(Cc3ccsc3)C2)cc1	none
COC(=O)Cc1c(C)c2ccc3c(c2oc1=O)CN(Cc1ccccc1OC)CO3	Pf Dd2 growth 13µM
CC(=O)N1CCC2(CC1)CC(c1ccccc1)=NO2	none
O=C(O)C1CC2(CCN(C(=O)CCCn3ccnc3)CC2)CN1 (centres undefined)	none
Cc1ccc(Cl)cc1N1CCN(C(=O)c2cn(CC(C)C)c(=O)c3c2c2ccccc2n3C)CC1	Pf Dd2 growth 3.16µM
COc1ccc(-c2nc3cc(C)ccc3cc2CN2CCN(C)C(=O)C2)cc1OC	Pf Dd2 growth 7.9µM
Cc1ccncc1C(=O)N1CCOc2c(O)cc(-c3ccccc3C)cc2C1	none
O=C(c1ccc(Cl)cc1)N1CC2(CCN(CC3CCCCC3)CC2)Cc2ccccc21	Pf Dd2 growth 5.62µM

High-throughput results (PubChem)
